This is an account of results in the OligoGym collection.
Also: reference of the scale not given here.

The target in one test is AMY2A. Kind of test: pooled miR-30 sensor sort-seq; sequence = guide strand. The conditions noted are these: shRNA.
In the case of TTATCCACAAAGACAAGCGCTC, the sensor-assay potency score (higher = more potent) was -0.172.
Consider TTTACCATCATTGAAATCCCAT, for which the sensor-assay potency score (higher = more potent) was -0.145.
For TTAAAGAAAATGACCAGTCATC, the sensor-assay potency score (higher = more potent) was -0.896.
Regarding TTGTACAGCCTAGCATCCCAGA, the sensor-assay potency score (higher = more potent) is -1.14.
TTAAGTAAGACATCTTCTCTCC: the sensor-assay potency score (higher = more potent) was 0.353.
Still for that read-out and setting: then TACATTGCGGAAAATAACCATG, with -1.22.

In a further test the target is ANAPC5. The description is as above. The settings on record: shRNA.
As to TTTTGATCACATAACATCCATA, the sensor-assay potency score (higher = more potent) is -1.19.
On the same count and under the same terms, the value for TACAGTTTAAACACTTGGCTGA was 0.833; that for TGTAATACAACCGCTTTCCTAT was -0.539; that for TTGTTTTGTGAACCTCTGGTTC was -0.673.
Still for that read-out and setting: then TTGAACTGAAAACATCTTGGAC, with -0.413.
TTTTTGATCACATAACATCCAT: the sensor-assay potency score (higher = more potent) was determined as 0.00973.
With TCACATAACATCCATAACTGGG, the sensor-assay potency score (higher = more potent) is -0.755.
